Test results taken from PubChem BioAssay.
The source made the active and inactive calls.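 How the source made its calls, unless noted: active means compound raises insulin release from rat beta cells at 5 mM glucose, no numeric limit stated; inactive means the rest.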

Legend:
[1] = Wnt pathway potentiators raising nuclear beta-catenin – imaging, WNT3A-conditioned medium, mouse C2C12, NPC library, primary screen (AID 1117326; in the data active means nuclear beta-catenin stimulation mostly above about 4.2%, no sharp cut-off; inactive means mostly below about 10%; further: reference of the scale not given here); conditions: stronger effect = higher value
[2] = stimulators of insulin release from INS-1E, primary screen, cell-based, 5 mM glucose, NPC library (AID 1117329); conditions: rat INS-1E insulin secretion, at 10 µM, stronger effect = higher value; further: reference of the scale not given here
[3] = growth inhibition of GSK3B-pretreated HCT116 cells – cell-based, CellTiter-Glo, 0.2 to 20 µM (AID 1117336;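 active means compounds lowering colon cancer cell viability after pretreatment blocking the GSK3B kinase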); conditions: HCT116 viability after GSK3B inhibitor, at 20 µM, stronger effect = higher value
[4] = inhibition of endothelial tube formation, primary screen, imaging, VEGF stimulated, CD31 staining, tube area, NPC library (AID 1117340;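 active means compound that reduces growth-factor-driven endothelial tube area in a mixed cell culture, no cutoff stated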); conditions: VEGF-stimulated ADSC/ECFC co-culture, at 10 µM, stronger effect = higher value
[5] = GLP1 release stimulators, primary, NCI-H716, NPC library (AID 1117341;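 active means compound raises GLP1 secretion from the human gut endocrine cells, with no numeric limit stated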; further: reference of the scale not given here); conditions: NCI-H716 cells, at 10 µM, stronger effect = higher value
[6] = HCT116 colon cancer cell growth inhibition, primary screen, CellTiter-Glo luminescence, NPC library (AID 1117342;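 active means compounds that lower survival of HCT116 colon cancer cells in the luminescence readout, no numeric limit stated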); conditions: at 20 µM (top of the series)
[7] = reduced SW480 viability measured with CellTiter-Glo, NPC library, primary (AID 1117343;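 active means compounds that lower viability of the colon cancer cells in the luminescence readout, with no numeric limit stated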); conditions: CellTiter-Glo luminescence; at 20 µM (top of the series)
[8] = NPC library primary testing for decreased DLD-1 cell viability via CellTiter-Glo (AID 1117346;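 active means compounds that lower survival of DLD-1 colon cancer cells in the luminescence readout, no cutoff given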); conditions: DLD-1 viability, CellTiter-Glo luminescence; at 20 µM (top of the series)

Compound	nuclear beta-catenin stimulation ([1]; at 10 µM)	nuclear beta-catenin stimulation ([1]; stimulation, at 2 µM)	insulin secretion stimulation [2]	viability decrease [3]	tube area decrease [4]	GLP1 secretion stimulation [5]	inhibition of viability [6]	viability decrease (inhibition) [7]	viability decrease (inhibition) [8]
CC(=O)c1ccc(O)c(C(N)=O)c1	0.2% (inactive)	-1.6%	0.6% (inactive)	20.8% (inactive)	-0.3% (inactive)	1.6% (inactive)	0.1% (inactive)	-10.5% (inactive)	6.9% (inactive)
CCOC(=O)C(O)c1ccccc1 (centres undefined)	1.9% (inactive)	9.6%	0% (inactive)	-1.8% (inactive)	-9.7% (inactive)	0.1% (inactive)	1.4% (inactive)	-10% (inactive)	-2.3% (inactive)
CN(CC1(C)CCCO1)S(=O)(=O)c1ccc(Cl)c(S(N)(=O)=O)c1 (centres undefined)	-0.8% (inactive)	-1.9%	2% (inactive)	-0.1% (inactive)	-8.9% (inactive)	2.8% (inactive)	12.4% (inactive)	-9.7% (inactive)	2.2% (inactive)
CCC(=O)O	-0.6% (inactive)	1.3%	3.2% (inactive)	-1.2% (inactive)	-25.7% (inactive)	-3% (inactive)	3.7% (inactive)	-0.5% (inactive)	3.7% (inactive)
CCCC(CCC)(C(=O)OCC)C(=O)OCC	-1.3% (inactive)	-2.9%	2.1% (inactive)	11.4% (inactive)	-3.8% (inactive)	3.5% (inactive)	12.2% (inactive)	1.4% (inactive)	-4.9% (inactive)
NC(=O)NS(=O)(=O)c1ccc(Cl)cc1	1.1% (inactive)	16.9%	3.4% (inactive)	-3.8% (inactive)	-14.2% (inactive)	-1.2% (inactive)	2.5% (inactive)	-13.4% (inactive)	-2.8% (inactive)
O=C(O)c1ccccc1-c1ccc(C(F)(F)F)cc1	2.2% (inactive)	0.7%	-0.1% (inactive)	-52.5% (inactive)	21.5% (inactive)	5.5% (inactive)	-0.77% (inactive)	31.1% (inactive)	-11.8% (inactive)
CCOC(=O)COc1ccc2c(C)c(CCN(CC)CC)c(=O)oc2c1Cl	-2.3% (inactive)	-0.4%	0% (inactive)	-5% (inactive)	45.5% (active)	2.5% (inactive)	15.1% (inactive)	7.8% (inactive)	-17.9% (inactive)
NCCC(=O)[N-][C@@H](Cc1cnc[nH]1)C(=O)O.[Zn]	-0.4% (inactive)	-0.2%	-0.8% (inactive)	-1.2% (inactive)	9.1% (inactive)	1.7% (inactive)	-12.4% (inactive)	-14.8% (inactive)	5.9% (inactive)
COc1cc(C(=S)N2CCOCC2)cc(OC)c1OC	-0.6% (inactive)	2%	1.5% (inactive)	-0.85% (inactive)	-15.3% (inactive)	-0.3% (inactive)	-1.2% (inactive)	9.6% (inactive)	1.7% (inactive)
CCO[C@@H]1O[C@H](C(COCc2ccccc2)OCc2ccccc2)[C@H](OCc2ccccc2)[C@H]1O (some centres undefined)	-1.3% (inactive)	-1.2%	2.2% (inactive)	15.1% (inactive)	28.6% (inactive)	6.9% (inactive)	81.6% (active)	63.5% (active)	44.6% (active)
COC1=C(OC)C(=O)C(CC=C(C)CCC=C(C)CCC=C(C)CCC=C(C)CCC=C(C)CCC=C(C)CCC=C(C)CCC=C(C)CCC=C(C)CCC=C(C)C)=C(C)C1=O	0.8% (inactive)	1.2%	3.9% (inactive)	13.5% (inactive)	-5.2% (inactive)	1.9% (inactive)	4.6% (inactive)	-7.3% (inactive)	1.9% (inactive)
C/C(=C(\CCO)SS/C(CCO)=C(\C)N(C=O)Cc1cnc(C)nc1N)N(C=O)Cc1cnc(C)nc1N	0.2% (inactive)	-0.9%	0.9% (inactive)	-14.3% (inactive)	-4.4% (inactive)	-0.7% (inactive)	0.6% (inactive)	-11.8% (inactive)	7.4% (inactive)
CCCCC(CC)CNC(=O)CC(C)OC(=O)CCC(=O)O (centres undefined)	-1.8% (inactive)	-0.8%	4% (inactive)	-11.7% (inactive)	0.6% (inactive)	-1% (inactive)	4.5% (inactive)	4.5% (inactive)	-7.8% (inactive)
CCCCC(=O)OCC(=O)[C@H]1[C@H](C)C[C@H]2[C@@H]3C[C@H](F)C4=CC(=O)C=C[C@]4(C)[C@@]3(F)[C@@H](O)C[C@@]21C	-1.1% (inactive)	-1.4%	13.7% (inactive)	-7.2% (inactive)	-11.7% (inactive)	0.8% (inactive)	17.1% (inactive)	-15.9% (inactive)	-9.9% (inactive)
O=C(CCN1CCN2CCCC2C1)N1c2ccccc2Sc2ccc(Cl)cc21 (centres undefined)	1.1% (inactive)	0.2%	63.8% (active)	49.9% (inactive)	8% (inactive)	8.5% (inactive)	61.4% (active)	99.3% (active)	49.5% (inactive)
